# From PubChem BioAssay (NCI)
# About 83,000 compounds went through this panel and 20% of them were active in at least one assay; those are over-represented in the sample as a whole.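 Treatment: one concentration, 48 hours, 96-well format. Scoring: percent growth, with anything below 10 considered active.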 Unmarked numbers belong to inactive results. Calls of active or inactive are those of the source.
# System: HL-60(TB) leukemia
# Experiment: NCI-60 one-dose screen, 48 h (100 = growth as untreated, 0 = no growth, -100 = all killed)
# Details: 10 µM unless noted
row,SMILES,growth
1,Cc1ccc(NC(=O)c2sc3nc4c(cc3c2N)C(=O)CCC4)cc1,110%
2,Cc1c(Cl)cccc1NC(=S)NC(=O)c1ccccc1,92.9%
3,CC1=NN(c2ccccc2)C(=O)/C1=C\N1CC(=O)NC1=S,103%
4,COc1ccc2[nH]c(-c3ccccc3)c(C=C(C#N)C#N)c2c1,-49.1% (active)
5,Fc1ccc2[nH]cc(-c3nc(-c4c[nH]c5c(Cl)nccc45)cs3)c2c1,35.4%
6,NC(=S)N/N=C(/c1cccs1)C1CC1,79.9%
7,O=S(=O)(Nc1ccccn1)c1ccc(N=Nc2ccc(O)c3ncccc23)cc1,-30.6% (active)
8,COc1ccc(-n2nc(C(=O)NCC(=O)Nc3nc4cc(OC)ccc4s3)c3ccccc3c2=O)cc1,61.7%
9,Nc1cc(-c2ccncc2)c[nH]c1=O,87.6%
10,COc1cc(NCCCN)c2ncccc2c1,68%
11,CC[C@]12C=CCN3CC[C@@]4(c5ccc(OC)cc5N(C)[C@H]4[C@@](O)(C(=O)OC)[C@@H]1OC(=O)CCC(=O)O[C@H]1CC[C@H]4[C@@H]5CCC6=CC(=O)CC[C@@H]6[C@H]5CC[C@]14C)[C@@H]32,-37.9% [100 µM] (active)
12,NNc1ncnc2cccc(Cl)c12,99.9%
13,Cc1cc(O)cc(-c2nn(C)cc2-c2cc(N3CCOCC3)nc(-c3cccnc3)n2)c1,14.8%
14,NC(CC(N)C(=O)O)C(=O)O (stereo not given),110%
15,CCCCCCCCSC1=CC(=O)C(OC)=C(OC)C1=O,-10.5% (active)
